This excerpt belongs to a sample that is enriched for hits.
PglD inh: PglD (C. jejuni) enzyme inhibition; purified PglD enzyme, DTNB colorimetric CoA detection; inhibition, % at 12.5 µM; 360,000 compounds, 0.098% hits; in the data active means inhibition above about 16%, passing the limit was not always enough
ARNT TACC3 PPI: disruptors of human ARNT/TACC3 interaction; AID 623870; 390,000 compounds, 0.66% hits; AlphaScreen His-ARNT PAS-B/GST-TACC3 binding, luminescence; TACC3 fragment carries E629A point mutation; Q9Y6A5; inhibition, % at 9.99 µM;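 active means mean inhibition of replicates at least 50% and at least half of replicates each reaching 50%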;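 further: 0% = complete ARNT plus TACC3 wells and 100% = ARNT alone without TACC3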
ALR H2O2 inh: blocks human ALR sulfhydryl oxidase activity; P55789; purified ALR, DTT oxidation, H2O2 HRP-luminol luminescence; inhibition, % (no concentration beside the values); 290,000 compounds, 3.8% hits;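 active means mean replicate inhibition above about 79%, with every replicate also reaching it, limit read from the data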
NRP1-CendR mod: NRP-1/CendR interaction modulation. O14786. FAM-RPARPAR peptide binding to NRP-1, fluorescence polarization. inhibition, % at 25 µM. 360,000 compounds, 0.85% hits. AID 602438;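 active means inhibition or corrected inhibition above about 18%, plus a signal ratio from 0.5 to 1.5, limit read from the data, passing the limit was not always enough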
PDI turbidity: inhibitors of human protein disulfide isomerase. P07237. PDI insulin aggregation turbidity, A650, 90 min. inhibition, % at 10 µM. 350,000 compounds, 0.052% hits;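 active means mean inhibition across replicates of 30% or more, whatever share of single replicates reach that level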
Target sequence (P07237 whole entry, looked up): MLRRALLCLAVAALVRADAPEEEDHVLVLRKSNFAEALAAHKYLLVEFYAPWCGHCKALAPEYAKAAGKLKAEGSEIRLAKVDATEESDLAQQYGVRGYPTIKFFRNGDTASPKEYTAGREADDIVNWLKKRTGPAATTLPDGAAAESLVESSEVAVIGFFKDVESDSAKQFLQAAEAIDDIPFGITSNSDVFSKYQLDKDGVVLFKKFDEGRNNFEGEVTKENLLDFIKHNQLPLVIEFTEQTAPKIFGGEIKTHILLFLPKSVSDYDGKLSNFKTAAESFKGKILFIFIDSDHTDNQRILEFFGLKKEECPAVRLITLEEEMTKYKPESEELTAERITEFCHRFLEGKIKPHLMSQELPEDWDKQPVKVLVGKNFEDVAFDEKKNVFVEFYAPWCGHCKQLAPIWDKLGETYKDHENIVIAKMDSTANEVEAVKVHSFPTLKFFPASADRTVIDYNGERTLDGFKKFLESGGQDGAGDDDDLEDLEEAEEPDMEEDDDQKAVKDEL
ERp5 block: inhibitors of human ERp5; Q15084; AID 651711; 350,000 compounds, 0.05% hits; ERp5 insulin aggregation, absorbance 650 nm, 90 min; inhibition, % at 9.99 µM;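 active means mean replicate inhibition above about 25%, with every replicate also reaching it, limit read from the data, passing the limit was not always enough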
Active calls of the source: *.

Results for COc1cc(N)ccc1Nc1c2ccccc2nc2ccccc12 ?
NRP1-CendR mod: 6

How did O=C(C[C@H]1CC[C@H]2[C@@H](COC[C@H](O)CN2C(=O)c2ccccc2F)O1)N1CCN(c2ccccc2)CC1 do in these assays?
PglD inh: -4; ARNT TACC3 PPI: -7; ERp5 block: 0

What do the screens show for `COc1cc(/C=C/C(=O)/C=C(O)/C=C/c2ccc(O)c(OC)c2)ccc1O`?
PglD inh: -3; ARNT TACC3 PPI: -1; ALR H2O2 inh: 0; NRP1-CendR mod: 143; PDI turbidity: 46*; ERp5 block: 10

What do the screens show for `Cc1ccc2c(c1)-c1cc(C)nn1C(c1ccc3c(c1)OCO3)N2` (centres undefined)?
PglD inh: 1; ARNT TACC3 PPI: -3; ALR H2O2 inh: 44; NRP1-CendR mod: -3; PDI turbidity: 16; ERp5 block: -6

Results for COc1ccccc1NC(=O)N[C@@H]1CC[C@@H](CCNS(=O)(=O)c2ccccc2)O[C@H]1CO ?
PglD inh: -6; ARNT TACC3 PPI: 0; ERp5 block: 1

How did CC(NC(=O)CSc1nc2ccc(N)cc2s1)c1ccccc1 (centres undefined) do in these assays?
ARNT TACC3 PPI: 2; ALR H2O2 inh: 96*; NRP1-CendR mod: 7; PDI turbidity: -10; ERp5 block: -4

What do the screens show for `FC(F)(F)c1cc(-c2cccs2)nc2cc(-c3ccccc3)nn12`?
PglD inh: 0; ARNT TACC3 PPI: -2; ALR H2O2 inh: -2; NRP1-CendR mod: -9; PDI turbidity: -1; ERp5 block: 8

How did O=C(C[C@H]1CC[C@@H](NC(=O)c2cccc(F)c2)[C@@H](CO)O1)Nc1nccs1 do in these assays?
PglD inh: 1; ARNT TACC3 PPI: 17; ERp5 block: 1

How did CC(C)(/C=N/O)N(O)C=C1C=CC(=O)C=C1 do in these assays?
PglD inh: -7; ARNT TACC3 PPI: 13; ALR H2O2 inh: 99*; NRP1-CendR mod: 2; PDI turbidity: 1; ERp5 block: 2

Results for CS(=O)(=O)Nc1ccc(C(=O)Nc2ccccc2Cl)cc1 ?
ARNT TACC3 PPI: -6; ALR H2O2 inh: -17; NRP1-CendR mod: 7; PDI turbidity: 9; ERp5 block: 7

How did CCOc1cc(C(c2c(C)[nH][nH]c2=O)c2c(C)[nH][nH]c2=O)ccc1O do in these assays?
PglD inh: -13; ARNT TACC3 PPI: 14; ALR H2O2 inh: 95*; NRP1-CendR mod: -6; PDI turbidity: 0

How did NS(=O)(=O)c1ccc(N2CCCCCC2)c([N+](=O)[O-])c1 do in these assays?
ALR H2O2 inh: -4; NRP1-CendR mod: 7; PDI turbidity: -2; ERp5 block: -9

Results for COc1ccc(-n2cnc3cc(N)ccc32)cc1 ?
PglD inh: -6; ARNT TACC3 PPI: 0; ALR H2O2 inh: 99*; NRP1-CendR mod: -2; PDI turbidity: 2

What do the screens show for `CO[C@H](CN(C)S(=O)(=O)c1ccc(Cl)cc1)[C@H](C)CN(C(=O)Nc1ccccc1F)[C@@H](C)CO`?
PglD inh: -1; ERp5 block: -1

How did C[C@@H]1CN([C@H](C)CO)C(=O)c2cc(NS(=O)(=O)c3ccccc3)ccc2O[C@@H]1CN(C)C do in these assays?
PglD inh: -14; ERp5 block: 2

How did Cc1ccc2nc(-c3ccccc3O)c(Nc3ccc4c(c3)OCCO4)n2c1 do in these assays?
ARNT TACC3 PPI: -17; ALR H2O2 inh: 7; NRP1-CendR mod: -2; PDI turbidity: 0; ERp5 block: 4

What do the screens show for `Cc1cc(/C=N/NC(N)=S)c(O)c(/C=N/NC(N)=S)c1`?
PglD inh: 2; ARNT TACC3 PPI: 66*; NRP1-CendR mod: -15; PDI turbidity: -3; ERp5 block: 3

How did COCC(=O)N(C)C[C@@H]1Oc2cc(C#CC(C)(C)O)ccc2S(=O)(=O)N([C@H](C)CO)C[C@@H]1C do in these assays?
PglD inh: -7; ARNT TACC3 PPI: -9; ERp5 block: 61*

Results for COc1ccc(S(=O)(=O)N2CCCCN3[C@@H](CO)[C@H](c4ccc(C5=CCCC5)cc4)[C@@H]3C2)cc1 ?
PglD inh: -5; ARNT TACC3 PPI: 4; ERp5 block: 0

How did C(=N\Nc1ccc2nncn2n1)/c1ccccn1 do in these assays?
PglD inh: 6; ARNT TACC3 PPI: 51*; ALR H2O2 inh: 31; NRP1-CendR mod: -10; PDI turbidity: 8; ERp5 block: 2

Results for CCOC(=O)CSc1nc(N2CCOCC2)c2c(c1C#N)CC(C)(C)N(C)C2 ?
PglD inh: -4; ARNT TACC3 PPI: -1; ALR H2O2 inh: 100*; NRP1-CendR mod: -4; PDI turbidity: -3

What do the screens show for `CN1[C@H](CO)[C@H]2c3ccccc3N(C(=O)Nc3cc(F)ccc3F)C[C@H]21`?
PglD inh: -1; ARNT TACC3 PPI: -11; ERp5 block: -1

Results for Cc1ccc(NC(=O)CN2C(=O)N/C(=C/c3cccn3-c3ccc(C(=O)O)cc3)C2=O)cc1 ?
ARNT TACC3 PPI: 3; ALR H2O2 inh: 97*; NRP1-CendR mod: -59; PDI turbidity: 5

What do the screens show for `Oc1c(Cl)cc(Cl)c(Cl)c1CN1CCOCC1`?
PglD inh: -3; ARNT TACC3 PPI: -3; NRP1-CendR mod: 4; PDI turbidity: 6; ERp5 block: 1

What do the screens show for `O=C(CN(Cc1ccccc1Cl)S(=O)(=O)c1ccc(Cl)cc1)N/N=C/c1ccc(C(=O)O)cc1`?
PglD inh: -199; ARNT TACC3 PPI: 51*; ALR H2O2 inh: 71; NRP1-CendR mod: -6; PDI turbidity: -8; ERp5 block: -11

What do the screens show for `Cc1cc(C(=O)C(=O)O)c(C)n1-c1ccc(Cl)c(Cl)c1`?
PglD inh: -2; ARNT TACC3 PPI: -14; ALR H2O2 inh: 95*; NRP1-CendR mod: -1; PDI turbidity: 7; ERp5 block: 5

How did Cc1ccc(Sc2ccc(NC(=O)CCl)cc2)cc1C do in these assays?
ARNT TACC3 PPI: -2; ALR H2O2 inh: 98*; NRP1-CendR mod: 4; PDI turbidity: inconclusive

What do the screens show for `CC(Sc1nnc(N)s1)C(=O)c1c(N)n(C)c(=O)n(C)c1=O` (centres undefined)?
PglD inh: -5; ARNT TACC3 PPI: -1; NRP1-CendR mod: -12; PDI turbidity: -19; ERp5 block: 4

How did COC(=O)Cc1c(C)c2ccc(OC(=O)c3ccccc3)cc2oc1=O do in these assays?
PglD inh: -4; ARNT TACC3 PPI: 1; ALR H2O2 inh: 98*; NRP1-CendR mod: -6; PDI turbidity: -12

How did CCOC(=O)c1c(NC(=O)c2c(C)noc2C)sc2c1CCCCC2 do in these assays?
PglD inh: -10; ARNT TACC3 PPI: -30; ALR H2O2 inh: -4; NRP1-CendR mod: 35*; PDI turbidity: 4

Results for Oc1ccccc1N1CCN(c2ncccn2)CC1 ?
PglD inh: 1; ARNT TACC3 PPI: -1; ALR H2O2 inh: 99*; NRP1-CendR mod: 3; PDI turbidity: 9; ERp5 block: 1

What do the screens show for `COc1ccc(/C=N/NC(=O)c2nn(-c3ccc(Cl)cc3)c(=O)c3c(N)scc23)cc1`?
PglD inh: -1; ARNT TACC3 PPI: 7; ALR H2O2 inh: 29; NRP1-CendR mod: 30*; PDI turbidity: -4
